Reference: PubChem BioAssay (NCATS)
Records with an inconclusive call do not appear. Activity calls are given as the source filed them. Calls follow the shape of the dose curve; as a rule, active = well fitted inhibition curve with a large enough effect; inconclusive = small, poorly fitted or top-dose-only effect; inactive = flat fitted curve, though single readings scatter.

Tests used:
GB4 = assay: qHTS profiling for inhibitors of Plasmodium falciparum proliferation (AID 504749); conditions: P. falciparum in erythrocytes, SYBR Green DNA, 72 h; series mostly up to 28.7 µM
Summary of the method: (§1)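 SYBR Green fluorescence (ex 485 nm, em 535 nm) reports parasite DNA after 72 h compound exposure of infected red cells at 0.3% parasitemia, 2.5% hematocrit; signal normalized to 0.29 uM artemisinin and vehicle wells.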

HB3 = assay: as above; conditions: P. falciparum in erythrocytes, SYBR Green DNA, 72 h; series mostly up to 28.7 µM
Summary of the method: as §1

ICS = assay: as above; conditions: P. falciparum in erythrocytes, SYBR Green DNA, 72 h; series mostly up to 28.7 µM
Summary of the method: as §1

JCK = assay: as above; conditions: P. falciparum in erythrocytes, SYBR Green DNA, 72 h; series mostly up to 28.7 µM
Summary of the method: as §1

N140 = assay: as above; conditions: P. falciparum in erythrocytes, SYBR Green DNA, 72 h; series mostly up to 28.7 µM
Summary of the method: as §1

P93_24 = assay: as above; conditions: P. falciparum in erythrocytes, SYBR Green DNA, 72 h; series mostly up to 28.7 µM
Summary of the method: as §1

P94_40 = assay: as above; conditions: P. falciparum in erythrocytes, SYBR Green DNA, 72 h; series mostly up to 28.7 µM
Summary of the method: as §1

PAD = assay: as above; conditions: P. falciparum in erythrocytes, SYBR Green DNA, 72 h; series mostly up to 28.7 µM
Summary of the method: as §1

PC15 = assay: as above; conditions: P. falciparum in erythrocytes, SYBR Green DNA, 72 h; series mostly up to 28.7 µM
Summary of the method: as §1

PC26 = assay: as above; conditions: P. falciparum in erythrocytes, SYBR Green DNA, 72 h; series mostly up to 28.7 µM
Summary of the method: as §1

SC27B = assay: as above; conditions: P. falciparum in erythrocytes, SYBR Green DNA, 72 h; series mostly up to 28.7 µM
Summary of the method: as §1

TAB109 = assay: as above; conditions: P. falciparum in erythrocytes, SYBR Green DNA, 72 h; series mostly up to 28.7 µM
Summary of the method: as §1

TAB113 = assay: as above; conditions: P. falciparum in erythrocytes, SYBR Green DNA, 72 h; series mostly up to 28.7 µM
Summary of the method: as §1

TAB165 = assay: as above; conditions: P. falciparum in erythrocytes, SYBR Green DNA, 72 h; series mostly up to 28.7 µM
Summary of the method: as §1

W2 = assay: as above; conditions: P. falciparum in erythrocytes, SYBR Green DNA, 72 h; series mostly up to 28.7 µM
Summary of the method: as §1

CRL-7250 = normal cell line; assay: Cytotoxic Profiling of Annotated Libraries Using Quantitative High-Throughput Screening (AID 1296008); conditions: Five cell lines viability, CellTiter-Glo ATP luminescence, 48-72 h; max response: hits give low values; as to max response: % is scaled to controls: 0 for no effect and ±100 for the full control effect
Summary of the method: (§2)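 Cells exposed to compounds for 48 or 72 hr at 37 degrees Celsius. Viability read as ATP-coupled luminescence with CellTiter-Glo after 10 min at room temperature.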

HEK293 = assay: as above; conditions: Five cell lines viability, CellTiter-Glo ATP luminescence, 48-72 h; max response: hits give low values
Summary of the method: as §2

HaCat = assay: as above; conditions: Five cell lines viability, CellTiter-Glo ATP luminescence, 48-72 h; max response: hits give low values
Summary of the method: as §2

KB-3-1 = assay: as above; conditions: Five cell lines viability, CellTiter-Glo ATP luminescence, 48-72 h; max response: hits give low values
Summary of the method: as §2

PC49 = assay: qHTS profiling for inhibitors of Plasmodium falciparum proliferation (AID 504749); conditions: P. falciparum in erythrocytes, SYBR Green DNA, 72 h; series mostly up to 28.7 µM
Summary of the method: as §1
Also: nearly all actives have a fitted effect of over 60% in size.
Potency is read from the fitted curve at half-maximal effect.

CC(C)(C(=O)c1cccnc1)c1cccnc1
inactive: Potency (GB4) | Potency (HB3) | Potency (ICS) | Potency (N140) | Potency (P93_24) | Potency (P94_40) | Potency (PAD) | Potency (PC15) | Potency (PC26) | Potency (SC27B) | Potency (TAB109) | Potency (TAB113) | Potency (TAB165) | Potency (W2) | max response (CRL-7250) -2.01% | outcome (HEK293) | max response (HaCat) 3.03% | max response (KB-3-1) 11%
active: Potency (JCK) 10000 nM

Oc1ccc(O)cc1
active: Potency (ICS) 11200 nM | Potency (W2) 12000 nM
inactive: Potency (JCK) | Potency (PAD) | Potency (PC15) | Potency (PC49) | Potency (SC27B) | Potency (TAB109) | outcome (CRL-7250) | max response (HEK293) -16.2% | outcome (HaCat) | max response (KB-3-1) -4.96%

CC(C)COC(=O)c1ccc(N)cc1
inactive: Potency (GB4) | Potency (HB3) | Potency (ICS) | Potency (N140) | Potency (P93_24) | Potency (PAD) | Potency (PC15) | Potency (PC26) | Potency (PC49) | Potency (SC27B) | Potency (TAB113) | Potency (TAB165) | Potency (W2) | max response (CRL-7250) 2.7% | max response (HEK293) -1.38% | outcome (HaCat) | max response (KB-3-1) 12.1%

Cc1c(N(C)CS(=O)(=O)O)c(=O)n(-c2ccccc2)n1C
inactive: Potency (GB4) | Potency (HB3) | Potency (ICS) | Potency (JCK) | Potency (N140) | Potency (P93_24) | Potency (P94_40) | Potency (PAD) | Potency (PC15) | Potency (PC26) | Potency (PC49) | Potency (SC27B) | Potency (TAB109) | Potency (TAB113) | Potency (TAB165) | Potency (W2) | outcome (CRL-7250) | outcome (HEK293) | outcome (HaCat) | max response (KB-3-1) 16.1%

CCCCC(CC)CN=C(N)NC(N)=NCCCCCCN=C(N)NC(N)=NCC(CC)CCCC (stereo not drawn)
active: Potency (GB4) 1510 nM | Potency (HB3) 2240 nM | Potency (ICS) 316 nM | Potency (JCK) 3980 nM | Potency (N140) 1000 nM | Potency (P93_24) 1780 nM | Potency (P94_40) 1260 nM | Potency (PAD) 891 nM | Potency (PC15) 2820 nM | Potency (PC26) 1510 nM | Potency (PC49) 2240 nM | Potency (SC27B) 2000 nM | Potency (TAB109) 1120 nM | Potency (TAB113) 1780 nM | Potency (TAB165) 1260 nM | Potency (W2) 1070 nM | Potency (CRL-7250) 7500 nM | Potency (HEK293) 2990 nM | Potency (HaCat) 6680 nM

COC(=O)[C@@H]1CC2=CC(=O)CC[C@]2(C)[C@@]23O[C@@H]2C[C@@]2(C)[C@@H](CC[C@@]24CCC(=O)O4)[C@H]13
inactive: Potency (GB4) | Potency (HB3) | Potency (ICS) | Potency (JCK) | Potency (N140) | Potency (P93_24) | Potency (P94_40) | Potency (PAD) | Potency (PC15) | Potency (PC26) | Potency (PC49) | Potency (SC27B) | Potency (TAB109) | Potency (TAB113) | Potency (TAB165) | Potency (W2) | max response (CRL-7250) -2.8% | max response (HEK293) 3.69% | outcome (HaCat) | max response (KB-3-1) -7.46%

Cc1ccc(O)c2ncccc12
inactive: Potency (HB3) | Potency (JCK) | Potency (P93_24) | Potency (PAD) | Potency (PC15) | Potency (PC26) | Potency (PC49) | Potency (SC27B) | max response (CRL-7250) -10.3% | max response (HaCat) 2.26% | max response (KB-3-1) -5.97%

C=C(CC)C(=O)c1ccc(OCC(=O)O)c(Cl)c1Cl
inactive: max response (CRL-7250) -16.5% | max response (HaCat) -11.5% | max response (KB-3-1) -0.176%
active: Potency (ICS) 10000 nM | Potency (TAB113) 14100 nM | Potency (TAB165) 12600 nM

CCN(CCCc1ccccc1)CCCc1ccccc1
active: Potency (W2) 1280 nM
inactive: Potency (HB3) | Potency (JCK) | Potency (PAD) | Potency (PC15) | Potency (PC26) | Potency (PC49) | Potency (SC27B) | outcome (CRL-7250) | max response (HaCat) 0.9% | max response (KB-3-1) -18.5%

C[C@@H]1C[C@H]2[C@@H]3CCC4=CC(=O)C=C[C@]4(C)[C@@]3(F)[C@@H](O)C[C@]2(C)[C@H]1C(=O)CO
inactive: Potency (JCK) | Potency (P94_40) | Potency (PC15) | Potency (PC49) | Potency (SC27B) | Potency (TAB109) | Potency (TAB113) | max response (CRL-7250) -8.13% | max response (HaCat) -8.02% | max response (KB-3-1) 11.3%

c1ccc(OCc2ccc(CCCN3CCOCC3)cc2)cc1
inactive: Potency (HB3) | Potency (JCK) | Potency (N140) | Potency (P93_24) | Potency (P94_40) | Potency (PAD) | Potency (PC15) | Potency (SC27B) | Potency (TAB109) | Potency (TAB113) | Potency (TAB165) | max response (CRL-7250) -18% | max response (HaCat) 1.82% | max response (KB-3-1) 2.12%

CCCCCCC[N+](CC)(CC)CCCCc1ccc(Cl)cc1
inactive: max response (KB-3-1) -16.1%
active: Potency (GB4) 721 nM | Potency (HB3) 2510 nM | Potency (ICS) 708 nM | Potency (JCK) 3160 nM | Potency (N140) 2510 nM | Potency (P93_24) 2240 nM | Potency (P94_40) 2000 nM | Potency (PAD) 3980 nM | Potency (PC15) 1580 nM | Potency (PC26) 2030 nM | Potency (PC49) 3160 nM | Potency (SC27B) 2820 nM | Potency (TAB109) 2000 nM | Potency (TAB113) 2240 nM | Potency (TAB165) 2000 nM | Potency (W2) 1610 nM | Potency (CRL-7250) 7500 nM | Potency (HEK293) 6680 nM

CN(C)CC/C=C1\c2ccccc2Sc2ccc(Cl)cc21
inactive: max response (CRL-7250) -3.17% | outcome (HaCat) | max response (KB-3-1) -2.56%
active: Potency (ICS) 10000 nM | Potency (N140) 12600 nM | Potency (P94_40) 10000 nM | Potency (PC15) 11200 nM | Potency (PC49) 11200 nM | Potency (TAB165) 7940 nM | Potency (W2) 2690 nM
